From PubChem BioAssay
DAX1 inh-1: NR0B1 (DAX1) inhibition. inhibition, % at 6.75 µM. 340,000 tested, 0.99% active. AID 504766. HEK293 Gal4-DAX1 luciferase reporter, luminescence;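 active = inhibition above the mean over all tested compounds plus 3 SD, cut at about 4.2% in these data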;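 also: inhibition shows as a rise in luminescence from relieved DAX1 repression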
ssDAF-12 act: activates DAF-12 receptor from parasite S. stercoralis; HEK293 ssDAF-12/GRIP1 lit1-tk-luc reporter, luminescence; % of 3 µM dafachronic acid response; activation, % at 6.8 µM; 370,000 tested, 1% active; AID 652126;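 active = activation above the mean over all tested compounds plus 3 SD, cut at about 0.9% in these data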
DAX1 inh-2: DAX1 (NR0B1) inhibition, primary screen; inhibition, % at 6.8 µM; AID 652010; HEK293T StAR-luciferase reporter, SF-1/DAX-1 repression relief; 370,000 tested, 1.1% active;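 active = inhibition above the mean over all tested compounds plus 3 SD, cut at about 3.6% in these data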;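 also: higher inhibition means more luminescence from relief of DAX-1 repression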
hgDAF-12 ag: activates the H. glycines DAF-12 receptor ligand-binding domain; HEK293 GAL4-hgDAF12 UAS-luciferase reporter, agonist luminescence; normalized to butyrate control; activation, % at 6.8 µM; 370,000 tested, 1.8% active;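 active = activation above a cutoff set at the mean of all screened compounds plus 3 SD, cut at about 10% in these data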
AHR act: activators of human aryl hydrocarbon receptor | P35869 | AHR-responsive luciferase reporter cells, luminescence | activation, % at 5 µM | 320,000 tested, 2.5% active | AID 2796; in the data active = activation above about 47%
hcDAF12 agonist: activators of H. contortus DAF-12 nuclear receptor. HEK293 hcDAF-12 lit1-tk-luc reporter, luminescence; 0% DMSO, 100% Δ7-dafachronic acid. 370,000 tested, 1.4% active. activation, % at 6.8 µM. AID 652067;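 active = activation above the mean of all tested compounds plus 3 SD, cut at about 5.5% in these data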
AHR act confirm: confirmation of human aryl hydrocarbon receptor activators; shares compounds with AHR act; human cells, AHR-responsive luciferase reporter, luminescence; activation, % at 9 µM; 2,300 tested, 87% active; in the data active = activation above about 49%;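 also: HepG2 hepatoma cells carrying a DRE-driven firefly luciferase reporter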
PXR counter: activates human PXR in AHR activator counter-screen; shares compounds with AHR act; cell-based PXR reporter, luciferase luminescence; activation, % at 11.6 µM; 2,300 tested, 88% active; in the data active = activation above about 11%;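 also: human hepatoma DPX-2 cells expressing full-length human PXR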
Target sequence (O75469 whole entry, looked up): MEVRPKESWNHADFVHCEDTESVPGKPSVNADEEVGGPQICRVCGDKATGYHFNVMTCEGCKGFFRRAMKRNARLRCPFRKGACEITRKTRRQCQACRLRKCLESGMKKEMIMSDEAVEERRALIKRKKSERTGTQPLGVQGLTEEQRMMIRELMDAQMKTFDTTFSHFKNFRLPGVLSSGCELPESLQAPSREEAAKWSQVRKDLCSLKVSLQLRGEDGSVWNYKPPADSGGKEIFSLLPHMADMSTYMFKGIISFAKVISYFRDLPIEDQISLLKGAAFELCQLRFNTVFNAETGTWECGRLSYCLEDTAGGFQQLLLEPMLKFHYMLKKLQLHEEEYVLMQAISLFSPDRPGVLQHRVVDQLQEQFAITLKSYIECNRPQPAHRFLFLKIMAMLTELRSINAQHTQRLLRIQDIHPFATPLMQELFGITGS
Numbers stand for hits; 0 = inactive; - = not tested or not shown. Only some compounds are listed: those with a hit (about 5.7% of all), similar ones and a draw of the others.

SMILES	DAX1 inh-1	ssDAF-12 act	DAX1 inh-2	hgDAF-12 ag	AHR act	hcDAF12 agonist	AHR act confirm	PXR counter
FC(F)(F)c1cc(-c2ccc3c(c2)OCO3)nc(NCc2ccco2)n1	0	0	0	0	91.0	0	75.5	25.5
Cc1[nH]c2ccccc2c1C(=O)/C=C/c1ccccc1Cl	0	0	0	0	147	0	123	72
Cc1cccc(C)c1N=C1NN=C(c2ccccc2F)CS1	0	0	0	0	0	0	-	-
CCN1CC(CN(C)Cc2nc(-c3ccc(C(F)(F)F)cc3)oc2C)CC1=O (stereo not drawn)	0	0	0	0	115.7	0	98.5	64.4
CCOc1ccc(-c2nc(N)nc(C)c2-c2ccc(Cl)cc2)c(O)c1	0	0	0	0	89.9	0	78.7	39.1
O=C(NCCc1cccc(Cl)c1)c1cccc([N+](=O)[O-])c1	0	0	0	0	0	0	-	-
O=C(Nc1ccc(Br)cc1)c1cccc(N2C(=O)C3CCCCC3C2=O)c1 (stereo not drawn)	0	0	0	0	114	0	0	18
CCN(CC)CCN(C(=O)Cn1nnc(-c2ccc(C)o2)n1)C(C(=O)NC1CCCC1)c1ccc(F)cc1 (stereo not drawn)	0	0	0	0	-	0	-	-
O=C(Nc1cccc(S(=O)(=O)N2CCCC2)c1)c1ccc2c(c1)OCO2	0	0	0	0	87.7	0	63.5	208.7
Cc1ccc(CN2CCCCC(NC(=O)c3ccc(COc4ccccc4)cc3)C2=O)cc1 (stereo not drawn)	-	0	0	0	-	0	-	-
COc1ccccc1-c1sc2cc3c(cc2c1-c1ccc2c(c1)OCO2)OCO3	0	0	0	0	93	0	126	162
S=c1nc(COc2ccccc2)[nH]c2ccccc12	0	0	0	0	124	0	125	14
Cc1ccc(C(=O)N/N=C/c2ccc3c(c2)OCO3)o1	0	1.0	0	0	142	5.9	98	21
COc1cc(NC(=O)C/C(C)=N/NC(=O)Cc2ccccc2)c(OC)cc1Cl	0	0	0	0	147.3	0	0	15.5
CC(O)CSc1nc2c(c(=O)[nH]c(=O)n2C)n1Cc1ccccc1Cl (stereo not drawn)	0	0	0	0	-	0	-	-
COC(=O)c1cc(N=Nc2c(C)[nH]c3ccccc23)cc(C(=O)OC)c1	0	0	0	0	0	0	-	-
CC(/C=C/c1ccccc1)=N\Nc1nc(C)cc(C)n1	0	0	0	0	89	0	0	28
Cc1cccc(C)c1OCc1nc2ccccc2c(=O)n1/N=C/c1c[nH]c2ccccc12	0	0	0	0	102	0	0	112
Cc1ccc(C)c(C(=O)N(C)CC(=O)Nc2ccccc2C(F)(F)F)c1	0	0	0	0	0	0	-	-
CC(OC(=O)Cc1c[nH]c2ccccc12)C(=O)Nc1ccc(S(N)(=O)=O)cc1 (stereo not drawn)	0	0	0	0	0	0	-	-
Cc1ccc(F)c(NC(=S)Nc2cccc3ccccc23)c1	0	0	0	0	94	0	0	106
O=C1c2ccccc2C(O)(c2ncc[nH]2)N1CCc1ccccc1 (stereo not drawn)	0	0	0	0	97.5	0	105.3	24.2
C=CCNC(=S)Nc1ccc(OC)c(S(=O)(=O)N2CCOCC2)c1	0	0	0	0	0	0	-	-
CN(C)c1cccc(NC(=O)c2cccc3c(-c4ccc(F)c(F)c4)coc23)c1	-	0	0	0	-	0	-	-
COC(=O)/C(=C(O)\C=C\c1ccccc1[N+](=O)[O-])c1nc2ccccc2[nH]1	0	0	0	0	92	0	113	47
SMILES	DAX1 inh-1	ssDAF-12 act	DAX1 inh-2	hgDAF-12 ag	AHR act	hcDAF12 agonist	AHR act confirm	PXR counter
COC(=O)c1ccccc1S(=O)(=O)N1CCC(C(=O)OCc2cccc(OC)c2OC)CC1	0	0	0	0	0	0	-	-
Cn1c(=O)c([N+](=O)[O-])c(NCCc2ccccc2)c2ccccc21	0	0	0	0	81	0	89	49
CN(C(=O)/C=C/c1ccc2c(c1)OCO2)c1ccccc1	0	0	0	0	97	0	79	114
CCOC(=O)C1=CC[C@H]2c3c(c4ccccc4n3C)C(=O)C1N2Cc1ccccc1	0	0	0	0	0	0	-	-
COc1ccc(/C=N/NC(=O)c2ccn[nH]2)cc1COc1ccc(Cl)cc1	0	0	0	0	86.8	0	0	11.4
O=C(COC(=O)Cn1c(C(F)(F)F)nc2ccccc21)Nc1ccc2c(c1)OCCO2	0	0	0	0	0	0	-	-
O=C(Nc1ccccc1)c1cnc(-c2ccccc2)nc1-c1ccccc1	0	0	0	0	90	0	93	47
Clc1ccc(-c2n[nH]c3c2CCC3)cc1Cl	0	0	0	0	99.8	0	98.6	20.6
O=c1cc(-c2ccccc2)oc2ccc(Br)cc12	0	0	0	0	98.8	0	79.6	39.1
Cc1ccc2c(c1)c1c3n2CCN(C(=O)CCl)C3CCC1 (stereo not drawn)	0	0	0	0	113	0	98	17
CC1(C)CC(=O)C(N=Nc2ccc(Br)cc2)=C(O)C1	-	0	0	0	0	0	-	-
CN(C)CCCNc1c2c(nc3cc(-c4cccc(F)c4)nn13)CCC2	0	0	0	0	0	0	-	-
O=C(CSc1nnc(-c2ccc(O)cc2)o1)NNC(=O)c1ccncc1	0	0	0	0	0	0	-	-
O=C(NC1=NCCS1)c1cccc(NC(=O)c2ccco2)c1	0	0	0	0	0	0	-	-
O=C(Nc1ccc(Cl)cc1)c1sccc1-n1cccc1	0	0	0	0	138	0	145	28
O=c1c2ccccc2nc(COc2ccccc2)n1/N=C/c1cc([N+](=O)[O-])ccc1O	0	0	0	0	0	0	-	-
Cc1[nH]nc(Nc2ccc(O)cc2)c1[N+](=O)[O-]	0	0	0	0	0	0	-	-
CC(C)OCCCN1CC(=O)N2C(c3ccccc3)c3[nH]c4ccccc4c3C[C@H]2C1=O (stereo partly drawn)	0	0	0	0	0	0	-	-
O=C(COC(=O)/C=C/c1ccc(S(=O)(=O)N2CCc3ccccc32)cc1)NC1CCS(=O)(=O)C1 (stereo not drawn)	0	0	0	0	0	0	-	-
COc1ccc(C(=O)c2c3ccccc3[n+]([O-])n2CCC(N)=O)cc1	0	0	0	0	0	0	-	-
CC(C)[C@H](NC(=O)OC(C)(C)C)c1cc(C(=O)N[C@@H](C)c2ccccc2)c(N)s1	-	0	0	0	-	0	-	-
O=C(Nc1ccc(Cl)c(Cl)c1)Nc1ccc([N+](=O)[O-])cn1	0	0	0	0	91	0	86	0
COc1ccc(Cn2cc(F)c(=O)n(CCC(C)C)c2=O)cc1[N+](=O)[O-]	0	0	0	0	0	0	-	-
CCOC(=O)c1c(N/N=C/c2ccncc2)n[nH]c1C	0	0	0	0	97	0	66	15
CCN(CC(=O)NCc1ccc(Cl)cc1)C(=O)C1CCN(S(=O)(=O)c2ccc(OC)c(OC)c2)CC1	0	0	0	0	0	0	-	-
COc1cccc(C2=NOC(C(=O)NC(C)C)C2)c1 (stereo not drawn)	0	0	0	0	0	0	-	-
